Experimental findings from PubChem BioAssay (EPA / NIEHS) are described below.

Activity calls are given as the source filed them. Rule for the calls: active = hit-call score of the fitted dose curve at least 0.9, where 1 is the maximum; inactive = score below 0.9.

Read-out in the first experiment: not listed separately
Put plainly: BSK_CASM3C_SRB: Viability Assessment in the BioMAP Diversity Plus: CASM3C Assay (AID 2283050).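 Note: total protein by SRB staining as cytotoxicity measure in parallel cultures; cells exposed to compound for 24 h.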 The note with it: primary human coronary artery smooth muscle cells.
For `CC(=O)OC1CC(C)OC(C)O1` (stereo not given), the result was inactive.

Turning to `CC(=O)OCC(COC(C)=O)OC(C)=O`, the outcome was inactive.

For the molecule `CCCCc1nc2cccnc2n1Cc1ccc(-c2ccccc2-c2nnn[nH]2)cc1`, the result was inactive.

On to `O=C1OC(c2ccc(O)cc2)(c2ccc(O)cc2)c2ccccc21`, for which the outcome was inactive.

With `Cc1cc(Cc2ccc(N)c(C)c2)ccc1N`, the outcome was inactive.

Turning to `CC(C)COC(=O)CCCCC(=O)OCC(C)C`, the outcome was inactive.

Regarding `CCCCC(CC)COP(=O)(OCC(CC)CCCC)OCC(CC)CCCC` (stereo not given), the outcome was inactive.

Turning to `O=C(Oc1ccccc1)c1cccc(C(=O)Oc2ccccc2)c1`, the outcome was inactive.

Take `CCCCOC(=O)CCCCC(=O)OCCCC`: the outcome was inactive.

Turning to `OCC(O)CO`, the outcome was inactive.

As for `O=NO`, the result was inactive.

As to `CCCCCCC(CCCCCCCCCCC(=O)OCC(COC(C)=O)OC(C)=O)OC(C)=O` (stereo not given), the result was inactive.

Take `Nc1nc(Cl)nc2c1ncn2[C@H]1C[C@H](O)[C@@H](CO)O1`: the result was inactive.

Consider `Oc1ccc(O)cc1`, for which the outcome was inactive.

For `C/C=C/C=C/C(=O)O`, the result was inactive.

As for `Cc1ccc(C(C)(C)C)c(O)c1`, the result was inactive.

For the molecule `CC(C)(C)c1ccccc1`, the outcome was inactive.

As to `CCCCC(CC)CO` (stereo not given), the outcome was inactive.

As to `N[C@@H](Cc1c[nH]c2ccccc12)C(=O)O`, the outcome was inactive.

As for `Cc1ccc(-c2cc(C(F)(F)F)nn2-c2ccc(S(N)(=O)=O)cc2)cc1`, the AC50 (in general, the midpoint of the concentration-response curve, whichever way the signal moves) was 33.9 µM (active).

Regarding `O=C(O)c1cccnc1`, the outcome was inactive.

`O=C1NC(=O)C(c2ccccc2)(c2ccccc2)N1`: the outcome was inactive.

Regarding `Nc1nc(=S)c2[nH]cnc2[nH]1`, the outcome was inactive.

With `CSc1ccc(Oc2ccc(S(N)(=O)=O)cc2CN(C)C)cc1C`, the result was inactive.

Regarding `CC(=O)O[C@]1(C(C)=O)CC[C@H]2[C@@H]3C=C(Cl)C4=CC(=O)[C@@H]5C[C@@H]5[C@]4(C)[C@H]3CC[C@@]21C`, the result was inactive.

Turning to `Cc1occc(=O)c1O`, the outcome was inactive.

As for `CCCCC(CC)COC(=O)CCCCCCCC(=O)OCC(CC)CCCC` (stereo not given), the result was inactive.

Regarding `CC(C)NCC(O)c1ccc(O)c(O)c1` (stereo not given), the outcome was inactive.

With `CC(=O)S[C@H](C(=O)N[C@H]1Cc2ccccc2[C@H]2CCC[C@@H](C(=O)O)N2C1=O)C(C)C`, the outcome was inactive.

With `CC(=O)O`, the outcome was inactive.

Read-out in a further experiment: Thrombomodulin, THBD (gene 7056)
In words: BSK_CASM3C_Thrombomodulin: BioMAP Diversity Plus: CASM3C Assay for Thrombomodulin Biomarker Activity (AID 2283051).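 Note: thrombomodulin protein level measured by ELISA 24 h after dosing.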 The note with it: primary human coronary artery smooth muscle cells; actives raise or lower the signal.
In the case of `CC(=O)OC1CC(C)OC(C)O1` (stereo not given), the result was inactive.

On to `CC(=O)OCC(COC(C)=O)OC(C)=O`, for which the outcome was inactive.

In the case of `CCCCc1nc2cccnc2n1Cc1ccc(-c2ccccc2-c2nnn[nH]2)cc1`, the result was inactive.

Regarding `O=C1OC(c2ccc(O)cc2)(c2ccc(O)cc2)c2ccccc21`, the outcome was inactive.

For the molecule `Cc1cc(Cc2ccc(N)c(C)c2)ccc1N`, the outcome was inactive.

For the molecule `CC(C)COC(=O)CCCCC(=O)OCC(C)C`, the result was inactive.

Consider `CCCCC(CC)COP(=O)(OCC(CC)CCCC)OCC(CC)CCCC` (stereo not given), for which the AC50 was 7.89 µM (active).

For the molecule `O=C(Oc1ccccc1)c1cccc(C(=O)Oc2ccccc2)c1`, the outcome was inactive.

With `CCCCOC(=O)CCCCC(=O)OCCCC`, the result was inactive.

With `OCC(O)CO`, the outcome was inactive.

As to `O=NO`, the outcome was inactive.

Consider `CCCCCCC(CCCCCCCCCCC(=O)OCC(COC(C)=O)OC(C)=O)OC(C)=O` (stereo not given), for which the outcome was inactive.

For `Nc1nc(Cl)nc2c1ncn2[C@H]1C[C@H](O)[C@@H](CO)O1`, the outcome was inactive.

For `Oc1ccc(O)cc1`, the half-maximal activity concentration (AC50) is 10.7 µM (active).

Turning to `C/C=C/C=C/C(=O)O`, the result was inactive.

As to `Cc1ccc(C(C)(C)C)c(O)c1`, the outcome was inactive.

Consider `CC(C)(C)c1ccccc1`, for which the outcome was inactive.

In the case of `CCCCC(CC)CO` (stereo not given), the result was inactive.

As to `N[C@@H](Cc1c[nH]c2ccccc12)C(=O)O`, the outcome was inactive.

As to `Cc1ccc(-c2cc(C(F)(F)F)nn2-c2ccc(S(N)(=O)=O)cc2)cc1`, the concentration at half-maximal activity (AC50) is 4.85 µM (active).

`O=C(O)c1cccnc1`: the result was inactive.

As for `O=C1NC(=O)C(c2ccccc2)(c2ccccc2)N1`, the outcome was inactive.

Regarding `Nc1nc(=S)c2[nH]cnc2[nH]1`, the outcome was inactive.

Consider `CSc1ccc(Oc2ccc(S(N)(=O)=O)cc2CN(C)C)cc1C`, for which the outcome was inactive.

For the molecule `CC(=O)O[C@]1(C(C)=O)CC[C@H]2[C@@H]3C=C(Cl)C4=CC(=O)[C@@H]5C[C@@H]5[C@]4(C)[C@H]3CC[C@@]21C`, the result was inactive.

As for `Cc1occc(=O)c1O`, the result was inactive.

Consider `CCCCC(CC)COC(=O)CCCCCCCC(=O)OCC(CC)CCCC` (stereo not given), for which the outcome was inactive.

In the case of `CC(C)NCC(O)c1ccc(O)c(O)c1` (stereo not given), the result was inactive.

`CC(=O)S[C@H](C(=O)N[C@H]1Cc2ccccc2[C@H]2CCC[C@@H](C(=O)O)N2C1=O)C(C)C`: the result was inactive.

Turning to `CC(=O)O`, the outcome was inactive.

Read-out in the next experiment: Tissue Factor, F3 (gene 2152)
Put plainly: BSK_CASM3C_TissueFactor: BioMAP Diversity Plus: CASM3C Assay for Tissue Factor Biomarker Activity (AID 2283052).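 Note: cell surface tissue factor protein level read by ELISA.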 To be noted: primary human coronary artery smooth muscle cells; actives raise or lower the signal.
On to `CC(=O)OC1CC(C)OC(C)O1` (stereo not given), for which the outcome was inactive.

In the case of `CC(=O)OCC(COC(C)=O)OC(C)=O`, the outcome was inactive.

Regarding `CCCCc1nc2cccnc2n1Cc1ccc(-c2ccccc2-c2nnn[nH]2)cc1`, the result was inactive.

Take `O=C1OC(c2ccc(O)cc2)(c2ccc(O)cc2)c2ccccc21`: the outcome was inactive.

In the case of `Cc1cc(Cc2ccc(N)c(C)c2)ccc1N`, the result was inactive.

As to `CC(C)COC(=O)CCCCC(=O)OCC(C)C`, the result was inactive.

Regarding `CCCCC(CC)COP(=O)(OCC(CC)CCCC)OCC(CC)CCCC` (stereo not given), the result was inactive.

For `O=C(Oc1ccccc1)c1cccc(C(=O)Oc2ccccc2)c1`, the result was inactive.

Consider `CCCCOC(=O)CCCCC(=O)OCCCC`, for which the outcome was inactive.

With `OCC(O)CO`, the result was inactive.

For the molecule `O=NO`, the outcome was inactive.

Regarding `CCCCCCC(CCCCCCCCCCC(=O)OCC(COC(C)=O)OC(C)=O)OC(C)=O` (stereo not given), the result was inactive.

With `Nc1nc(Cl)nc2c1ncn2[C@H]1C[C@H](O)[C@@H](CO)O1`, the outcome was inactive.

`Oc1ccc(O)cc1`: the result was inactive.

On to `C/C=C/C=C/C(=O)O`, for which the outcome was inactive.

Turning to `Cc1ccc(C(C)(C)C)c(O)c1`, the outcome was inactive.

As for `CC(C)(C)c1ccccc1`, the outcome was inactive.

Turning to `CCCCC(CC)CO` (stereo not given), the result was inactive.

With `N[C@@H](Cc1c[nH]c2ccccc12)C(=O)O`, the outcome was inactive.

Regarding `Cc1ccc(-c2cc(C(F)(F)F)nn2-c2ccc(S(N)(=O)=O)cc2)cc1`, the concentration at half-maximal activity (AC50) was 36.7 µM (active).

On to `O=C(O)c1cccnc1`, for which the result was inactive.

For the molecule `O=C1NC(=O)C(c2ccccc2)(c2ccccc2)N1`, the outcome was inactive.

On to `Nc1nc(=S)c2[nH]cnc2[nH]1`, for which the result was inactive.

For `CSc1ccc(Oc2ccc(S(N)(=O)=O)cc2CN(C)C)cc1C`, the outcome was inactive.

`CC(=O)O[C@]1(C(C)=O)CC[C@H]2[C@@H]3C=C(Cl)C4=CC(=O)[C@@H]5C[C@@H]5[C@]4(C)[C@H]3CC[C@@]21C`: the result was inactive.

`Cc1occc(=O)c1O`: the outcome was inactive.

Regarding `CCCCC(CC)COC(=O)CCCCCCCC(=O)OCC(CC)CCCC` (stereo not given), the outcome was inactive.

In the case of `CC(C)NCC(O)c1ccc(O)c(O)c1` (stereo not given), the outcome was inactive.

Consider `CC(=O)S[C@H](C(=O)N[C@H]1Cc2ccccc2[C@H]2CCC[C@@H](C(=O)O)N2C1=O)C(C)C`, for which the result was inactive.

In the case of `CC(=O)O`, the outcome was inactive.
